These are literature values, as cited in PubChem BioAssay AID977611.

The campaign covered roughly 3,900 compounds. About 3,900 (100%) were called active. No cut-off is given here; in the data, nearly all actives have Kd up to about 4200 µM. The set was probably picked from earlier hits. The list shows a part of the results. Numbered stars: 1 amine (or outer) side, 2 acyl side, 3 side chain; on linkers, the order of the positions; unused ones are H or OH. Where a SMILES comes first, the peptide text is derived from it. Non-standard residues stand in square brackets, D forms with d. Square brackets hold non-standard residues; d marks the D form. Residues, ends and D or L forms follow the SMILES beside them. Peptide text beside a SMILES is read from it. [ ]: non-standard residue; d: D form. X1 = CNC(NC)NCCC[C@H](N[*:1])C(=O)[*:2]; Lys(Me3) = C[N+](C)(C)CCCC[C@H](N)C(=O)O; Orn(CH(NH2)2) = NC(N)NCCC[C@H](N)C(=O)O; Abu = CC[C@H](N)C(=O)O

The data set in a line: PubChem AID 977611. Particulars: PDB protein-ligand complexes, literature Kd.

Take `O=C(O)CCc1ccc2c(c1)OCO2`: the Kd (in general, a measure of binding affinity in units of concentration) runs as follows: (protein: INTEGRASE, PDB entry 4ahr) 6500 µM (active); (protein: Pantothenate synthetase (T2A, E77G mutation), PDB entry 4ef6) 1200 µM (active).
As for `O=C(O)c1ccc2c(c1)OCO2`, the Kd (protein: Pantothenate synthetase (T2A, E77G mutation), PDB entry 4ddk) was 5100 µM (active).
In the case of `O=C1NC(=[N+]2CCCC2)Cc2ccccc21`, the Kd (protein: Caspase-6, PDB entry 4n7m) is 3.4 µM (active).
For the molecule `O=C(Nc1ccc(OC(F)(F)F)cc1)N(Cc1cccc(-c2nccs2)c1)C1CC1`, the Kd (protein: High affinity nerve growth factor receptor TrkA, PDB entry 4pmp) was 0.4 µM (active).
Consider `CCc1c(C(=O)Nc2cc(S(=O)(=O)N(CC)CC)ccc2O)[nH]c(C)c1C(C)=O`, for which, under “protein: Bromodomain-containing protein 4, BRD4(1), PDB entry 4lyw”, the Kd was 237 µM (active).
As to `CCc1c(C(=O)NC)[nH]c(C)c1C(C)=O`, where the note is “protein: Bromodomain-containing protein 4, BRD4(1), PDB entry 4lzs”, the Kd was 16 µM (active).
`CC(C)C[C@H](NC(=O)[C@H](CCC(N)=O)NC(=O)CNC(=O)[C@H](CCC(N)=O)NC(=O)[C@@H]1CCCN1C(=O)[C@H](CC(C)C)NC(=O)[C@@H]1CCCN1C(=O)[C@H](CCC(=O)O)NC(=O)[C@@H]1CCCN1C(=O)[C@@H](N)CC(C)C)C(=O)N[C@H](C(=O)N[C@@H](C)C(=O)N[C@@H](Cc1ccc(O)cc1)C(=O)O)[C@@H](C)O`: the Kd is, setting by setting: (protein: HLA class I histocompatibility antigen(HLA-B*3501), PDB entry 1zhk) 35.2 µM (active); (protein: HLA class I histocompatibility antigen(HLA-B*3508), PDB entry 1zhl) 9.9 µM (active).
For the molecule `CC(C)C[C@H](NC(=O)[C@@H](NC(=O)[C@H](C)NC(=O)[C@H](Cc1ccc(O)cc1)NC(=O)[C@H](C)NC(=O)[C@@H]1CCCN1C(=O)[C@@H]1CCCN1C(=O)[C@@H]1CCCN1C(=O)[C@H](C)NC(=O)[C@@H](N)[C@@H](C)O)[C@@H](C)O)C(=O)NCC(=O)O` (H-TAPPPAYATLG-OH), the Kd (protein: E3 ubiquitin-protein ligase NEDD4, PDB entry 2m3o) was 5 µM (active).
On to `CC[C@H](C)[C@H](NC(=O)[C@H](C)NC(=O)[C@@H]1CCCN1C(=O)[C@@H](NC(=O)[C@@H](N)CC(=O)O)[C@@H](C)CC)C(=O)N[C@@H](Cc1ccc(O)cc1)C(=O)N[C@@H](CCCNC(N)N)C(=O)N[C@@H](Cc1ccc(O)cc1)C(=O)NCC(=O)N[C@@H](CC(C)C)C(=O)N[C@@H](CCC(=O)O)C(=O)NCC(=O)N[C@@H](CC(C)C)C(=O)N[C@@H](CC(C)C)C(=O)O` (H-DIPAIY[Orn(CH(NH2)2)]YGLEGLL-OH), for which, under “protein: CELL DIVISION PROTEIN FTSA, PUTATIVE, PDB entry 4a2a”, the Kd was 45 µM (active).
As to `CC[C@H](C)[C@H](NC(=O)[C@H](CCC(=O)O)NC(=O)[C@@H](NC(=O)[C@H](CC(=O)O)NC(=O)CNC(=O)[C@H](Cc1ccc(O[P+](O)(O)O)cc1)NC(=O)[C@H](CC(=O)O)NC(=O)[C@H](CCC(=O)O)NC(=O)[C@@H]1CCCN1C(=O)[C@H](Cc1ccc(O)cc1)NC(=O)[C@@H]1CCCN1C(=O)[C@H](CC(N)=O)NC(=O)[C@@H](N)Cc1ccc(O)cc1)[C@@H](C)CC)C(=O)NCC(=O)O` (H-YNPYPED[X1]GDIEIG-OH), the Kd (protein: insulin receptor subunit beta, PDB entry 3bu6) was 1.3 µM (active).
Turning to `CC[C@H](NC(=O)[C@@H](NC(=O)[C@H](CC(C)C)NC(=O)[C@H](CC(=O)O)NC(=O)[C@H](CCC(N)=O)NC(=O)[C@H](CCC(=O)O)NC(=O)[C@@H](NC(=O)[C@@H]1CCCN1C(=O)[C@@H]1CCCN1C(=O)[C@@H](N)CC(C)C)[C@@H](C)O)[C@@H](C)O)C(=O)N[C@@H](CC(C)C)C(=O)N[C@@H](CC(C)C)C(=O)N[C@@H](C)C(=O)N[C@@H](CCC(=O)O)C(=O)O` (H-LPPTEQDLT[Abu]LLAE-OH), for the setting “protein: nuclear coactivator 1 (NCoA-1) PAS-B domain, PDB entry 1oj5”, the Kd is 0.8 µM (active).
Regarding H-DDDEDGYNPYTL-OH, where the note is “protein: CTD interacting domain of Protein NRD1, PDB entry 2mow”, the Kd was 1.09 µM (active).
On to H-QAQGPPYPTYPGY-OH, for which the Kd (protein: ESCRT and ALIX binding region (EABR), PDB entry 3e1r) was 1.5 µM (active).
In the case of `C[C@H](N)C(=O)N[C@@H](CCCNC(N)N)C(=O)N[C@@H](CCCC[N+](C)(C)C)C(=O)N[C@@H](CO)C(=O)N[C@@H](C)C(=O)NCC(=O)N[C@@H](C)C(=O)N[C@@H](C)C=O` (H-A[Orn(CH(NH2)2)][Lys(Me3)]SAGAA-aldehyde), for the setting “protein: Polycomb protein EED residues 77-441, PDB entry 3iiy”, the dissociation constant Kd is 16 µM (active).
On to `C[C@H](N)C(=O)N[C@@H](CCCN=C(N)N)C(=O)N[C@H](C(=O)N[C@@H](CCCC[N+](C)(C)C)C(=O)N[C@@H](CCC(N)=O)C(=O)N[C@H](C(=O)N[C@@H](C)C(=O)N[C@@H](CCCNC(N)=[N+](C)C)C(=O)N[C@@H](CCCCN)C(=O)O)[C@@H](C)O)[C@@H](C)O`, for which the Kd (protein: human Spindlin1, PDB entry 4mzf) is 0.045 µM (active).
As for `C[C@H](N)C(=O)N[C@@H](CCCN=C(N)N)C(=O)N[C@H](C(=O)N[C@@H](CCCC[N+](C)(C)C)C(=O)N[C@@H](CCC(N)=O)C(=O)N[C@H](C(=O)N[C@@H](C)C(=O)O)[C@@H](C)O)[C@@H](C)O` (H-ART[Lys(Me3)]QTA-OH), where the note is “protein: human Spindlin1, PDB entry 4mzh”, the Kd is 0.066 µM (active).
In the case of `CNC(NC)NCCC[C@H](NC(=O)[C@H](C)N)C(=O)N[C@H](C(=O)N[C@@H](CCCC[N+](C)(C)C)C(=O)N[C@@H](CCC(N)=O)C(=O)N[C@H](C(=O)N[C@@H](C)C(=O)N[C@@H](C)C(=O)N[C@@H](C)C(N)=O)[C@@H](C)O)[C@@H](C)O` (H-A[X1]T[Lys(Me3)]QTAAA-NH2), for the setting “protein: RAG2-PHD, PDB entry 2v87”, the Kd was 25.1 µM (active).
For the molecule `C[C@H](N)C(=O)N[C@@H](CCCNC(N)N)C(=O)N[C@@H](CCCC[N+](C)(C)C)C(=O)N[C@@H](CO)C(=O)N[C@@H](C)C(=O)O` (H-A[Orn(CH(NH2)2)][Lys(Me3)]SA-OH), for the setting “protein: Polycomb protein EED residues 77-441, PDB entry 3iiw”, the Kd was 36.4 µM (active).
`C[C@H](N)C(=O)N[C@@H](CCCNC(N)N)C(=O)N[C@H](C(=O)N[C@@H](CCCC[N+](C)(C)C)C(=O)N[C@@H](CCC(N)=O)C(=O)N[C@H](C(=O)N[C@@H](C)C(=O)O)[C@@H](C)O)[C@@H](C)O` (H-A[Orn(CH(NH2)2)]T[Lys(Me3)]QTA-OH): the Kd was 21 µM (active) (protein: Histone-lysine N-methyltransferase MLL5, PDB entry 4l58); 2.4 µM (active) (protein: Inhibitor of growth protein 5, PDB entry 3c6w); 10.4 µM (active) (protein: Jumonji domain-containing protein 2A, PDB entry 2gfa).
As to `C[C@H](N)C(=O)N[C@@H](CCCNC(N)N)C(=O)N[C@H](C(=O)N[C@@H](CCCC[N+](C)(C)C)C(=O)N[C@@H](CCC(N)=O)C(=O)N[C@H](C(=O)O)[C@@H](C)O)[C@@H](C)O` (H-A[Orn(CH(NH2)2)]T[Lys(Me3)]QT-OH), under “protein: bromodomain PHD finger transcription factor, PDB entry 2f6j”, the Kd was 2.7 µM (active).
